Screens as filed in PubChem BioAssay.
A selection: hits, their analogues and other compounds. The true share with any hit is near 6.3%.
Spn MK inh – S. pneumoniae MK inhibitors, primary screen, biochemical, PK/LDH-coupled NADH absorbance; AID 555, 2006; 65,000 tested, 0.48% active; mevalonate kinase [Streptococcus pneumoniae D39]; purified MK, PK/LDH-coupled NADH absorbance 340 nm; inhibition, % at 10 µM;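 active = ranked among the strongest by inhibition in the single 10 µM screen, a fixed top-ranked set picked for dose follow-up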
Spn PMK inh – S. pneumoniae PMK inhibitors, primary screen, biochemical, mevalonate pathway, pilot trial included. phosphomevalonate kinase (Streptococcus pneumoniae D39). purified PMK, PK/LDH-coupled NADH absorbance 340 nm. inhibition, % at 10 µM. 65,000 tested, 0.49% active. AID 539, 2006;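 active = top-ranked compounds by inhibition in the single 10 µM screen, taking a fixed number of the strongest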;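 note: 0% = full reaction with DMSO carrier and 100% = background rate without enzyme reaction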
NADH coupling – inhibitors of PK/LDH coupling enzymes, profiling panel, artefact control, biochemical, MLSMR library | 65,000 tested, 0.02% active | coupled PK/LDH NADH assays, four targets | AID 774, 2007 | IC50, µM (highest dose often 10 µM), inactives show at the highest dose inhibition;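 active = single-dose screening hits from any of four coupled enzyme assays that gave an IC50 when retested across doses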;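 note: the DPM-DC format reads NADH fluorescence rather than 340 nm absorbance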
Fluor 339 460 – intrinsic fluorescence of library compounds, ex339/em460 – biochemical, MLSMR library, data from DPM-DC assay, artefact control, profiling panel; 65,000 tested, 5.5% active; fluorescence fold increase at 10 µM; compound autofluorescence, ex339/em460 nm, NADH buffer; active compounds read high; 1 = no-compound wells, NADH background;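 active = at 10 µM, mean starting fluorescence two-fold or more over control wells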;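 note: signal is the first read of a kinetic run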
DPM-DC inhibit – S. pneumoniae DPM-DC inhibitors, primary screen, biochemical, PK/LDH-coupled NADH fluorescence | diphosphomevalonate decarboxylase (Streptococcus pneumoniae D39) | purified DPM-DC | calls only at 10 µM | 65,000 tested, 0.49% active | AID 556, 2006;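 active = the 320 compounds with the highest percent inhibition in the single-dose primary screen, excluding strongly autofluorescent ones, cut at about 32% in these data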;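 note: kinetic rate of NADH fluorescence loss reporting ADP formed by the decarboxylase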
A340 absorber – compound light absorbance at 340 nm, profiling panel, artefact control, biochemical, MLSMR library, data from PS, PMK, MK assays; AID 708, 2007; fold change at 10 µM; compound absorbance at 340 nm, fold over control; 65,000 tested, under 10 active;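 active = at 10 µM dose, initial 340 nm absorbance at least 2 fold that of control wells; inactive = change under 2 fold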;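 note: initial absorbance extrapolated from kinetic A340 decline of NADH oxidation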
An asterisk follows results filed as active; i = inactive; . = no result given; + = active, no number.

SMILES	Spn MK inh	Spn PMK inh	NADH coupling	Fluor 339 460	DPM-DC inhibit	A340 absorber
Cc1ccc(-c2cc(-c3ccccc3)c(C#N)c(N)n2)o1	18	17	18%	5.1*	.	0.99
CCOC(=O)C1CCCN(S(=O)(=O)c2cc(OCC(N)=O)c(C)cc2Cl)C1 (stereo not given)	11	3	5%	1.1	i	1.1
CC1CN(C2CCN(C(=O)c3ccccc3Cl)CC2)CC(C)O1 (stereo not given)	41*	4	15%	1.1	i	1
CCCn1cnc2c(c1=O)c1nc3ccccc3nc1n2CCC1=CCCCC1	11	11	8%	2.3*	i	1
c1ccc2c(N3CCCCC3)nc(N3CCCCC3)nc2c1	0	12	7%	1.5	i	1
CCCCOCCCNC(=O)Cc1ccccc1OC	6	2	3%	1.1	i	1
O=C(NCC1CCCCN1)c1cc(OCC(F)(F)F)ccc1OCC(F)(F)F (stereo not given)	6	8	4%	1	i	0.99
COCCNC(=O)C(C#N)c1nc2ccccc2nc1N1CCCCCC1 (stereo not given)	5	10	20%	2.5*	+	1.1
CC1(C(=O)N(c2ccccc2)C(C(=O)NC2CCCC2)c2ccccn2)CC(=O)N=C2C=CC=CN21 (stereo not given)	7	16	12%	4.7*	.	1.1
CC(C)C(c1nnnn1CCc1ccccc1)N1CCOCC1 (stereo not given)	0	0	0%	1.1	i	1
COc1cc(C(=O)Nc2ccc(-c3nc4cc(C)ccc4o3)c(O)c2)cc(OC)c1OC	0	3	2%	4.7*	.	1.2
CCC(=O)Nc1ccc2c(c1)C(=O)N(C1CCCCC1)C2=O	1	7	4%	3.9*	.	1.1
CN(C)c1ccc(-c2noc(-c3ccccc3O)n2)cc1	8	8	8%	5.3*	.	1
CS(=O)CSc1nc2c(cc1C#N)CCCC2 (stereo not given)	5	9	5%	1.1	i	0.97
CN(C)c1ccc(-c2nn3c(-c4ccc(Cl)cc4)nnc3s2)cc1	2	0	1%	1.3	i	1
COc1ccc(OC)c(NC(=O)CSc2nnc(CNc3ccc(C)cc3C)o2)c1	9	11	7%	1.1	i	0.97
COc1ccc(OCCC(=O)Nc2cc(C)on2)cc1	15	14	10%	1.1	i	1.1
CCOC(=O)/C(C#N)=C1/SC(CC)C(=O)N1c1ccc(C)cc1 (stereo not given)	9	11	7%	1.1	i	1
Cc1nn2cc(-c3ccc(N)cc3)nc2s1	1	17	6%	1	i	1
COc1ccc(N(C(=O)Cn2nnc3ccccc32)C(C(=O)NCc2ccco2)c2cccnc2)cc1 (stereo not given)	13	7	7%	1.1	i	1
Cc1cc(-c2ccccc2)c(C#N)c(SCC(N)=O)n1	1	0	0%	1.1	i	1
CCOc1nc(-c2ccc(C)cc2)ccc1-c1noc(-c2cccnc2)n1	9	3	10%	3*	i	1.1
CN1CCN(C(=O)c2cn(C)c3ccc(S(=O)(=O)N(C)C4CCCCC4)cc3c2=O)CC1	4	5	3%	1	i	1.1
Clc1ccc2c(c1)C1OCCC1C(c1ccco1)N2 (stereo not given)	7	10	9%	3.7*	.	1.1
COc1ccccc1N1CCN(CC(=O)c2ccc3ccn(C(C)=O)c3c2)CC1	3	0	2%	1.3	i	1.1
SMILES	Spn MK inh	Spn PMK inh	NADH coupling	Fluor 339 460	DPM-DC inhibit	A340 absorber
COc1ccccc1CNC(=O)CN1C(=O)C(C)N(c2ccc(C)cc2)C1=O (stereo not given)	0	13	5%	1	i	1
O=C(Nc1ccc2oc(-c3ccc(F)cc3)nc2c1)c1ccccc1F	7	9	9%	3*	i	1.1
CC(NC(=O)Nc1ccccc1C(F)(F)F)C1CCCO1 (stereo not given)	0	9	3%	1.1	i	1
Cc1ccc(CN(Cc2cc3cc(C)ccc3[nH]c2=O)C(=O)N2CCOCC2)cc1	8	15	14%	1.6	i	1
O=C(NC1CCCCC1)C1CC(=O)N(c2ccc(Cl)cc2)C1 (stereo not given)	11	28*	13%	1	i	1
Cc1cccc(-c2c3c(=O)n(C)c(=O)n(C)c3cn2-c2ccc(O)cc2)c1	10	4	7%	2.1*	i	1
COCC(C)NC(=O)c1ccccc1OC(C)=O (stereo not given)	10	4	10%	2*	i	1
Cc1nnc2sc(-c3ccc(NC(=O)c4ccc(-c5ccc(Br)cc5)o4)cc3)nn12	0	0	0%	3.7*	.	1.1
CCCCN(C)CCNC(=O)Cn1c(=O)sc2ccccc21	4	5	3%	1	i	1.1
CCOC(=O)c1c(NC(=O)c2cccs2)sc2c1CC(C)(C)OC2	9	3	6%	2.1*	i	1.1
O=c1[nH]c2cc3c(cc2cc1CN(Cc1nnnn1CC1CCCO1)C1CCCC1)OCO3 (stereo not given)	3	11	12%	2.5*	i	1.2
CC(C)OCCCn1c(=NC(=O)c2ccncc2)c(C#N)cc2c(=O)n3ccccc3nc21	3	12	8%	3.6*	.	1.1
CC(C)(O)P(C)(=O)c1ccccc1 (stereo not given)	7	14	23%	0.5	+	0.99
O=C(NCc1ccco1)c1ccccc1NS(=O)(=O)c1ccc2c(c1)OCCO2	0	0	11%	2.9*	+	1.1
Cc1ccc2[nH]c(C(=O)O)c(NC(=O)CN3CCN(c4cccc(C)c4C)CC3)c2c1	10	9	9%	1.1	i	1
CC(=O)Nc1ccc(S(=O)(=O)N2CCN(c3cccc(C)c3C)CC2)cc1	0	0	0%	1.1	i	1
COc1ccccc1Oc1coc2cc(OC(=O)N3CCOCC3)ccc2c1=O	5	6	4%	1.1	i	1
Nc1ccc(-c2nc3ccc(N)cc3o2)cc1	8	6	7%	2.1*	.	1.2
CCOC(=O)N1CCC(NC(=O)c2ccc3c(c2)sc2nc(-c4ccccc4)cn23)CC1	12	11	8%	2*	i	0.98
Cc1noc(C)c1CSc1ccc2ccccc2n1	7	7	5%	1.1	i	1
CCN(CC)c1nc2ccccc2nc1C(C#N)C(=O)NCCCOC (stereo not given)	5	1	8%	2.4*	i	1
COc1nc(C)ccc1-c1noc(-c2ccco2)n1	8	7	8%	1.1	i	1
Cn1cc(-c2nc3ccccc3[nH]2)c2ccccc21	3	0	1%	2.1*	.	1
